PubChem BioAssay
Several values for one entry are separate records, joined by “and”; a condition that tells them apart may be missing. Equal entries are not always repeated. Activity calls are given as the source filed them.

Key:
[1] = small molecules captured by biotinylated probe aFSTL3 – biochemical, small-molecule microarray, fluorescence 635/667, stem cell growth factor project, primary screen (AID 1064); conditions: higher = more signal;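 further: measures binding of the biotinylated anti-FSTL3 antibody to printed compounds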
[2] = binders from COS7 lysate, DM2A8 probe, primary screen, torsin A project, cell lysate, small-molecule microarray, fluorescence 635/667 (AID 1065); conditions: higher = more signal, COS7 lysate expressing mutant human TOR1A
[3] = small molecules captured by biotinylated probe aFGF2 – biochemical, small-molecule microarray, fluorescence 635/667, stem cell growth factor project, primary screen (AID 1067); conditions: higher = more signal;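 further: measures binding of biotinylated aFGF2 protein to printed compounds on slides; z-score merges feature fluorescence and signal-to-noise across triplicate slides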
[4] = small molecules captured by biotinylated probe aFGF10 – biochemical, small-molecule microarray, fluorescence 635/667, stem cell growth factor project, primary screen (AID 1071); conditions: higher = more signal;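 further: score merges 667 nm spot intensity and signal to noise from triplicate slides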
[5] = target: Neurogenic locus notch homolog protein 2 (Homo sapiens) (UniProt Q04721); assay: small molecules binding Notch2 protein – biochemical, small-molecule microarray, 635 nm fluorescence, stem cell growth factors, primary screen (AID 1073); conditions: higher = more signal
[6] = target: Pro-neuregulin-1, membrane-bound isoform (Homo sapiens) (UniProt Q02297); assay: small molecules binding neuregulin-1 protein – biochemical, small-molecule microarray, fluorescence 635/667, psychiatric disease protein project, primary screen (AID 1075); conditions: NRG1 binding, 635 nm fluorescence, higher = more signal;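 further: score combines 667 nm spot fluorescence with signal to noise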
[7] = tested on: Neuregulin-1 EGF-like domain; assay: small molecules binding NRG1 EGF domain – biochemical, small-molecule microarray, 635 nm fluorescence, primary screen (AID 1081); conditions: higher = more signal;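 further: binding of the protein to compounds printed on small-molecule microarray slides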
[8] = FRG1 expression reporter modulators in myotubes – cell-based, C2C12 myotubes, firefly/Renilla luciferase, luminescence, FRG1 inhibition for FSHD, primary screen (AID 1084); conditions: FRG1 promoter luciferase, higher = more signal, called active from +8 up or from −8 down
[9] = small molecules captured by biotinylated probe aFST – biochemical, small-molecule microarray, fluorescence 635/667, stem cell growth factor project, primary screen (AID 1086); conditions: higher = more signal;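 further: score merges 667 nm fluorescence with signal-to-noise of each printed compound spot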
[10] = binders of probe aHhip on microarray, primary screen, stem cell growth factor project, biochemical, small-molecule microarray, fluorescence 635/667 (AID 1087); conditions: higher = more signal;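 further: score merges spot fluorescence at 667nm with spot signal to noise ratio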

Chain of Pro-neuregulin-1, membrane-bound isoform (Homo sapiens) (Q02297 whole entry, looked up, the tested form may be a part, canonical isoform): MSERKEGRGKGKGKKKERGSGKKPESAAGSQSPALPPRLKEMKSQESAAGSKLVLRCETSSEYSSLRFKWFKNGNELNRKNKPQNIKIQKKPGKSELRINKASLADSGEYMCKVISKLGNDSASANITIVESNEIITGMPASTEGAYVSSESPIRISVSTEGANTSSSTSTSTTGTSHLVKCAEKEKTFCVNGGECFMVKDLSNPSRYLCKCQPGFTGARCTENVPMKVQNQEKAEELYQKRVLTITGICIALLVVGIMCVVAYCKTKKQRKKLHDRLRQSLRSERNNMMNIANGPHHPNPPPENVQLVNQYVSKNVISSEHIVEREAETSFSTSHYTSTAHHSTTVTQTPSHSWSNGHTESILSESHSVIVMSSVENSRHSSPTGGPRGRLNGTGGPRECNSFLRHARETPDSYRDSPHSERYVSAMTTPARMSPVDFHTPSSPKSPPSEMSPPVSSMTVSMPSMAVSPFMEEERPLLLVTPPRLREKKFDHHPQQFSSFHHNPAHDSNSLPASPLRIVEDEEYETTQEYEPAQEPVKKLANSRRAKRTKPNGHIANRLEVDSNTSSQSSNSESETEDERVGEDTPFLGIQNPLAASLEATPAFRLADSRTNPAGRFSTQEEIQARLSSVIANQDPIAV
Chain of Neurogenic locus notch homolog protein 2 (Homo sapiens) (Q04721 whole entry, looked up, canonical isoform): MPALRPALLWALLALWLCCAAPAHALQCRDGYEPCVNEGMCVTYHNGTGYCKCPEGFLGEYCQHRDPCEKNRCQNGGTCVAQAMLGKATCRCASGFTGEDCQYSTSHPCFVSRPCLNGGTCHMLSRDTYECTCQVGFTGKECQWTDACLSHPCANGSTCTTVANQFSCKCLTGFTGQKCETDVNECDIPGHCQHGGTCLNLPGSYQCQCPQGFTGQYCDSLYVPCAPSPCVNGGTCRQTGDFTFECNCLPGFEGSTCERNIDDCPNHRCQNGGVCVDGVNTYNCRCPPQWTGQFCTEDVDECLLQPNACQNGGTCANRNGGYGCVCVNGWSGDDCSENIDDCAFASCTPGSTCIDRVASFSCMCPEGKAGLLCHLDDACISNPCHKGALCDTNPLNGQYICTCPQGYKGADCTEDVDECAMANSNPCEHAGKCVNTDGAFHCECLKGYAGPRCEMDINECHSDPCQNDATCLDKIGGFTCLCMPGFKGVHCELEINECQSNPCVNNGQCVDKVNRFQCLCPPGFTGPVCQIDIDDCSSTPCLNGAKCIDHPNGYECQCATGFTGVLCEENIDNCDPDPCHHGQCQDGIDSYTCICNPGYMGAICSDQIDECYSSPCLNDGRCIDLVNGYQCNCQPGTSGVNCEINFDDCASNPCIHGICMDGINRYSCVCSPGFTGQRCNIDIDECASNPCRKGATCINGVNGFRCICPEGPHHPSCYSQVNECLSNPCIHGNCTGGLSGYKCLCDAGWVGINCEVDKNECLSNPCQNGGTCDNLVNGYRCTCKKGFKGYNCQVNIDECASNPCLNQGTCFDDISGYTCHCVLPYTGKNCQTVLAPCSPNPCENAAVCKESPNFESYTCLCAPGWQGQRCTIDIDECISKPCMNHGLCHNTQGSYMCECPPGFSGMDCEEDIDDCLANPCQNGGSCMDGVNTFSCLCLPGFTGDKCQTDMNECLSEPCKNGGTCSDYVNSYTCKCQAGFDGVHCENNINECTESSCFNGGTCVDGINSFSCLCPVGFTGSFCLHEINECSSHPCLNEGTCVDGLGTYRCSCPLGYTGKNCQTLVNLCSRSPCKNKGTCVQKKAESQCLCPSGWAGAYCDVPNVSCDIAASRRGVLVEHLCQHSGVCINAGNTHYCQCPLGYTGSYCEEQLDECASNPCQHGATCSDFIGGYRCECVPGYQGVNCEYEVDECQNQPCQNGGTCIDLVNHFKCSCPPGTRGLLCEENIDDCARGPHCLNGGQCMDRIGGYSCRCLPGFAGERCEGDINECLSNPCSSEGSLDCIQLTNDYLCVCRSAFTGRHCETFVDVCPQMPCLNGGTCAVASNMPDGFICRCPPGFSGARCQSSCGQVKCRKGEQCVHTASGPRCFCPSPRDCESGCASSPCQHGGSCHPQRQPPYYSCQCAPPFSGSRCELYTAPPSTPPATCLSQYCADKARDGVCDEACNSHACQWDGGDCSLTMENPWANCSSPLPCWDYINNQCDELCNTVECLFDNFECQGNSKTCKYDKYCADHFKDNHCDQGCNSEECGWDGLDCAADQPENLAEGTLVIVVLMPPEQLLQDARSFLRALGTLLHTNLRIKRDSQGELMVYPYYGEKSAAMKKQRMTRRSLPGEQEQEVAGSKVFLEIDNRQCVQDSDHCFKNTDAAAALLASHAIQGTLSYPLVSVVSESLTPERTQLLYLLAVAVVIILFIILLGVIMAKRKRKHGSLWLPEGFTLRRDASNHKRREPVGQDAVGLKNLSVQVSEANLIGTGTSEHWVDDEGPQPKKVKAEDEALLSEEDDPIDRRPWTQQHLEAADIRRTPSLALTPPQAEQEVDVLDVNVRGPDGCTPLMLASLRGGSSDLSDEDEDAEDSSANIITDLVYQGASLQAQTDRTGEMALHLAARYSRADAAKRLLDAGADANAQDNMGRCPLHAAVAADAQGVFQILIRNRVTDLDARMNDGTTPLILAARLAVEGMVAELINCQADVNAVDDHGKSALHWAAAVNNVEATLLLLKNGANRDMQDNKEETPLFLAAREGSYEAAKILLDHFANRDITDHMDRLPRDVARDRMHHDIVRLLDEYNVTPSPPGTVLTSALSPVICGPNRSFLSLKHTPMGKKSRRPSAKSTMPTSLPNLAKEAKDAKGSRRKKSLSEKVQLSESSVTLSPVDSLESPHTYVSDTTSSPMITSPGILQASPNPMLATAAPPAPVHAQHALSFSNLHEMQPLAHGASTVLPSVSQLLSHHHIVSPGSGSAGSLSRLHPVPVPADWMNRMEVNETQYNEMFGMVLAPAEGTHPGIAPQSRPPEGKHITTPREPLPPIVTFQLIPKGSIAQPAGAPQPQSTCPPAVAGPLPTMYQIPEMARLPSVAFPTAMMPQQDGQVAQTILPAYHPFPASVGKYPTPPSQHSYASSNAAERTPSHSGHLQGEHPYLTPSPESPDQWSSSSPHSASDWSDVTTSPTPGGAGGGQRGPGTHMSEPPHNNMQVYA

| SMILES | composite z-score [1] | composite z-score [2] | composite z-score [3] | composite z-score [4] | composite z-score [5] | composite z-score [6] | composite z-score [7] | z-score [8] | composite z-score [9] | composite z-score [10] |
| --- | --- | --- | --- | --- | --- | --- | --- | --- | --- | --- |
| C=CCN(CCCCC)C(=O)C1N(CCCCCCO)C(=O)C2C(C(=O)O)C3C=CC21O3 (stereo not given) | 1.25 and 0.679 | -0.833 and -1.2 | -0.2 and -0.248 | -1.43 and -1.82 | -2.1 and -1.82 | -0.54 and 0.234 | 1.07 and 1.32 | -0.0502 (inactive) and -0.095 (inactive) | -0.855 and -1.02 | -0.331 and -0.287 |
| C=CCN(C(=O)C(c1cccs1)N(C(=O)/C=C\C(=O)O)C(C)(C)CO)C(C)(C)C (stereo not given) | -0.0667 and 0.0338 | -0.543 and -0.24 | 0.0929 and -0.126 | -0.433 and -0.781 | -1.07 and -0.925 | 1.32 and 1.05 | 1.27 and 1.24 | -1.03 (inactive) and -1.13 (inactive) | -0.114 and -0.867 | -0.0994 and -0.385 |
| C=CCN(CCCC)C(=O)C1N(c2ccc(CCO)cc2)C(=O)C2C(C(=O)O)C3C=CC21O3 (stereo not given) | 0.508 and 1.27 | -1.1 and -1.66 | -0.156 and -0.061 | -0.883 and 0.807 | -1.32 and -0.91 | -1.32 and -0.402 | -0.493 and 0.201 | -0.267 (inactive) and 1.68 (inactive) | -0.951 and -1.03 | -0.48 and -0.137 |
| CC(CO)N1C(=O)[C@@H]2C3C(=O)OCCC=C[C@H]3OC23C=CCN(Cc2ccccc2)C(=O)[C@@H]13 (stereo not given in full) | 0.144 and 0.708 | 1.03 and -0.0188 | -0.162 and -0.111 | -0.691 and 0.0659 | -1.24 and -0.565 | -0.852 and 1.22 | 1.08 and 0.738 | 0.587 (inactive) and 0.0791 (inactive) | -0.41 and -0.455 | -0.236 and -0.34 |
| C=CCN(C(=O)C1N(CCCCCCO)C(=O)C2C(C(=O)O)C3C=CC21O3)c1ccc(OC)cc1 (stereo not given) | 0.859 and 1.23 | -0.585 and -0.754 | -0.241 and -0.18 | -2.33 and -1.4 | -2.07 and -1.8 | 1.12 and -1.47 | 0.786 and -1.16 | 0.608 (inactive) and 0.789 (inactive) | -0.718 and -0.496 | -0.126 and 0.0623 |
| CC(C)OC(=O)C=C1C[C@@H](c2ccccc2)O[C@@H](c2ccccc2)O1 | -0.682 and -0.0971 | 0.935 and 1.2 | -0.0695 and 0.0305 | 1.04 and 1.05 | 1.45 and 1.59 | 0.482 and 1.23 | 1.1 and 1.18 | -0.778 (inactive) and -0.828 (inactive) | 0.904 and 0.743 | 0.194 and 0.126 |
| CC(CO)N1C(=O)[C@@H]2C3C(=O)OCCC=C[C@H]3OC23C=CCN(c2ccc(Cl)cc2)C(=O)[C@@H]13 (stereo not given in full) | 0.982 and -0.0072 | -0.821 and -1.3 | -0.0959 and -0.159 | -0.556 and -0.282 | -0.709 and 0.149 | -0.618 and 2 | 0.923 and 1.44 | 0.741 (inactive) and 1.08 (inactive) | -0.91 and 0.118 | 0.0053 and 0.0092 |
| CO[C@@H]1C=CCC(=O)N2CCC[C@H]2C(=O)OC[C@H](C)C(=O)OC[C@H]1C | -0.368 | 1.3 | -0.0676 | 0.0525 | -0.244 | -0.226 | 1.07 | 0.0531 (inactive) | 0.191 | 0.501 |
| C=CC[C@@H](O)c1ccc(OCCO)cc1 | 0.137 and 0.75 | -0.827 and -0.804 | -0.0908 and -0.279 | -0.0284 and -0.887 | -1.41 and -2.02 | -0.773 and -0.567 | -0.0171 and 0.209 | 0.373 (inactive) and 1.07 (inactive) | -0.871 and -1.16 | -0.184 and -0.134 |
| Cc1ccc(S(=O)(=O)N[C@H]2COC(=O)[C@@H](C)COC(=O)[C@H](C)NC(=O)CC=C[C@H]2C)cc1 | -0.574 | 1.03 | -0.116 | 0.604 | 0.192 | -0.476 | -0.132 | 0.691 (inactive) | -0.154 | -0.0618 |
